In PubChem BioAssay (NCATS) one finds Z-AUC data, which are given here for 14 compounds.

Several values for one entry are separate records, joined by “and”; a condition that tells them apart may be missing. Identical values can stand only once. Activity calls are given as the source filed them. Calls come from the whole dose curve. Where a SMILES comes first, the peptide text is derived from it. [ ]: non-standard residue; d: D form.

The nature of the experiment: qHTS drug screen for cell cycle checkpoint inhibitors in PARPi-resistant BRCA-mutant ovarian cancer cell lines. (AID 1963452). Particulars: PEO1/OlaR viability, CellTiter-Glo luminescence, 96 h, stronger effect = lower value. An excerpt:
Women's Malignancies Branch, Center for Cancer Research (CCR),
National Cancer Institute (NCI), National Institutes of Health (NIH), Bethesda, MD
Poly (ADP-ribose) polymerase inhibitors (PARPis) have changed the treatment paradigm in breast cancer gene (BRCA) - mutant high-grade serous ovarian carcinoma (HGSC). However, most patients eventually develop resistance to PARPis, highlighting an unmet need for improved therapeutic strategies. Using high-throughput drug screens, we identified ataxia telangiectasia and rad3-related protein/checkpoint kinase 1 (CHK1) pathway inhibitors as cytotoxic and further validated the activity of the CHK1 inhibitor (CHK1i) prexasertib in PARPi-sensitive and -resistant BRCA-mutant HGSC cells and xenograft mouse models. CHK1i monotherapy induced DNA damage, apoptosis, and tumor size reduction. We then conducted a phase 2 study (NCT02203513) of prexasertib in patients with BRCA-mutant HGSC. The treatment was well tolerated but yielded an objective response rate of 6% (1 of 17; one partial response) in patients with previous PARPi treatment. […] BRCA reversion mutation in previously PARPi-treated BRCA-mutant patients was not associated with resistance to CHK1i.
Among others, 1082 oncology drugs, both approved and investigational, were prioritized based on their status in clinical trial development. […] Drugs with average Z-AUC values less than -1.0 in all three cell lines were classified as "hits" resulting in 151 oncology drug hits. The screen also confirmed cross-resistance between olaparib and other PARPis (rucaparib, niraparib, and talazoparib) in PARPi-resistant PEO1/OlaR and PEO4.
[1] G. L. Lin, K. M. Wilson, M. Ceribelli, B. Z. Stanton, P. J. Woo, S. Kreimer, E. Y. Qin, X. Zhang, J. Lennon, S. Nagaraja, P. J. Morris, M. Quezada, S. M. Gillespie, D. Y. Duveau, A. M. Michalowski, P. Shinn, R. Guha, M. Ferrer, C. Klumpp-Thomas, S. Michael, C. McKnight, P. Minhas, Z. Itkin, E. H. Raabe, L. Chen, R. Ghanem, A. C. Geraghty, L. Ni, K. I. Andreasson, N. A. Vitanza, K. E.Warren, C. J. Thomas, M. Monje, Therapeutic strategies for diffuse midline glioma from high-throughput combination drug screening. Sci. Transl. Med. 11, (2019).
[2] T. M. Yamamoto, A. McMellen, Z. L. Watson, J. Aguilera, R. Ferguson, E. Nurmemmedov, T. Thakar, G. L. Moldovan, H. Kim, D. M. Cittelly, A. M. Joglar, E. P. Brennecke, H. Wilson, K. Behbakht, M. J. Sikora, B. G. Bitler, Activation of Wnt signaling promotes olaparib resistant ovarian cancer. Mol. Carcinog. 58, 1770 - 1782 (2019).
PROTOCOL TABLE (as described by Inglese J, Shamu CE and Guy RK. 2007)
SEQUENCE No. (e.g., 1, 2, 3, etc.); […] (e.g., Cells, Incubation, Reagent, etc.); VALUE; DESCRIPTION.
1; Compounds; 20nL; 1536-well white tissue culture-treated plates.
2; Cells; 5 uL; PEO1, PEO4, and PEO1/OlaR cells at 600 cells per well.
3; Incubation; 96 hr; 37C, 95% humidity, 5% CO2.
4; Reagent; 3 uL; CellTiter-Glo (Promega).
5; Incubation; 15 min; room temperature.
6; Detection; Luminescence, PHERAstar (BMG Labtech) plate reader.
NOTES (numbers refer to Sequence numbers above)
1. MIPE 5.0 compounds were acoustically dispensed by Echo Acoustic Liquid Handler (Beckman Coulter Life Sciences). Each compound was plated at an 11-point concentration range with 1:3 dilution. Bortezomib, a proteasome inhibitor (final concentration, 20 uM), was used as a positive.
2. PEO1, PEO4, and PEO1/OlaR were trypsinized and dispensed in 5 uLof growth medium using a Multidrop Combi dispenser at a density of 600 cells per well to allow compounds to be present during the exponential growth phase.
3. Plates were incubated for 96 hours at standard incubator conditions and covered by a stainless steel gasketed lid to prevent evaporation.
4. Three microliters of CellTiter-Glo (Promega) were added to each well.
5. Plates were incubated at room temperature for 15 min with a stainless-steel lid in place.
6. Luminescence readings were taken using PHERAstar (BMG Labtech). […]
For orientation: In qHTS, concentration-response curves come from the screen itself.

[1] abbreviates: measured here: PEO1 parental Z-AUC.

Turning to `CS(=O)(=O)c1ccc(-c2cnc(NCc3ccco3)n3cnnc23)cc1`, the Z-AUC is 1.04 (inactive). For the same compound, the Z-AUC under setting [1] is 0.794. Further, under “measured here: PEO4 Z-AUC”, the Z-AUC came to 1.01.

With `CO[C@H]1/C=C/O[C@@]2(C)Oc3c(C)c(O)c4c(O)c(c(/C=N\N5CCN(C6CCCC6)CC5)c(O)c4c3C2=O)NC(=O)/C(C)=C\C=C\[C@H](C)[C@H](O)[C@@H](C)[C@@H](O)[C@@H](C)[C@H](OC(C)=O)[C@@H]1C`, the Z-AUC is -0.749 (inactive). The Z-AUC under setting [1] was -0.895. For the same compound, the Z-AUC (measured here: PEO4 Z-AUC) was -0.603.

In the case of `COc1cc(-c2cn(C)c(=O)c3cnccc23)cc(OC)c1CN(C)C`, the Z-AUC is 1.5 (inactive). In addition, the Z-AUC under setting [1] was 0.545. For the same compound, the Z-AUC (measured here: PEO4 Z-AUC) is 0.614.

Regarding `O=C(CCc1ccc(O)cc1)c1c(O)cc(O)cc1O[C@@H]1O[C@H](CO)[C@@H](O)[C@H](O)[C@H]1O`, the Z-AUC was 0.341 (inactive). Under setting [1], the Z-AUC came to 0.557. The Z-AUC (measured here: PEO4 Z-AUC) was 0.754.

`O=C1OC(COc2ccccc2[N+](=O)[O-])CC1Cc1ccccc1` (configuration not stated): the Z-AUC was -0.926 (inactive). Also, under setting [1], the Z-AUC is -0.0369. For the same compound, the Z-AUC (measured here: PEO4 Z-AUC) was -0.342.

`Cc1cc(C)c(CNC(=O)c2cc(-c3ccc(N4CCN(C)CC4)nc3)cc3c2c(C)cn3C(C)C)c(=O)[nH]1`: the Z-AUC was -1.15 (inactive) and -0.405 (inactive). In addition, the Z-AUC under setting [1] is -1.04 and 0.4. Besides, the Z-AUC (measured here: PEO4 Z-AUC) is -1.52 and 0.0539.

Turning to `CC(C)C[C@@H]1NC(=O)[C@@H](C(C)C)NC(=O)[C@@H]2CCCN2C(=O)[C@@H](CC(=O)O)NC(=O)[C@@H](Cc2c[nH]c3ccccc23)NC1=O` (cyclo(L[dW][dD]P[dV])), the Z-AUC was -0.319 (inactive). Besides, under setting [1], the Z-AUC worked out at 0.0618. The Z-AUC (measured here: PEO4 Z-AUC) is -0.23.

In the case of `Cn1cc(/C=C/C(=O)c2cccc(F)c2)cc1/C=C/C(=O)NO`, the Z-AUC is 0.818 (inactive). Further, the Z-AUC under setting [1] worked out at 0.213. Besides, the Z-AUC (measured here: PEO4 Z-AUC) amounted to 0.291.

For the compound `CC(=O)Nc1cc(Oc2ccc3c(nc(Nc4ccc(F)cc4F)n3C)c2C)ccn1`, the Z-AUC was -0.216 (inactive). Besides, the Z-AUC under setting [1] was -0.646. Besides, where the note is “measured here: PEO4 Z-AUC”, the Z-AUC is -1.5.

Regarding `Cc1cc(C)c(S(=O)(=O)N(CCc2cccc(Br)c2)Cc2ccc(-c3cccc(S(C)(=O)=O)c3)cc2)c(C)c1`, the Z-AUC was 0.662 (inactive). The Z-AUC under setting [1] is 0.747. The Z-AUC (measured here: PEO4 Z-AUC) came out at 0.467.

Consider `C[C@@H](Oc1ccc2[nH]nc(/C=C/c3cnn(CCO)c3)c2c1)c1c(Cl)cncc1Cl`, for which the Z-AUC was -1.01 (inactive). Further, the Z-AUC under setting [1] is -0.521. Further, the Z-AUC (measured here: PEO4 Z-AUC) was -0.403.

Regarding `NC(=S)N/N=C/c1ncccc1N`, the Z-AUC was 0.978 (inactive). Also, the Z-AUC under setting [1] is 0.81. Also, the Z-AUC (measured here: PEO4 Z-AUC) came out at 0.897.

On to `CCc1c(-c2ccccc2C)nc2c(C#N)c[nH]n2c1=O`, for which the Z-AUC was 1.17 (inactive) and -0.599 (inactive). The Z-AUC under setting [1] is 1.23 and -0.433. In addition, where the note is “measured here: PEO4 Z-AUC”, the Z-AUC was 1.49 and -0.54.

With `CCN1C(=O)CNc2ncc(-c3ccc(-c4ncn[nH]4)nc3C)nc21`, the Z-AUC was 0.377 (inactive). Further, the Z-AUC under setting [1] was determined as 0.759. For the same compound, the Z-AUC (measured here: PEO4 Z-AUC) turned out to be 0.275.
